Measurements: PubChem BioAssay (NCATS)
This is one part of the list. Records with an inconclusive call do not appear. Unmarked numbers belong to inactive results. Activity calls are given as the source filed them. The call rests on the fitted dose curve; in most records, active means well fitted inhibition curve with a large enough effect; inconclusive means small, poorly fitted or top-dose-only effect; inactive means flat fitted curve, though single readings scatter.

Each molecule was assayed on NanoLuc luciferase (engineered Oplophorus gracilirostris luciferase) (assay: Biochemical coelenterazine-based NLuc counterscreen for small molecule modulators of PMP22 gene expression - Km assay (AID 1508639;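 on activity change, negative = inhibition: substrate at 15 µM coelenterazine with 5 min compound preincubation before enzyme addition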)). Details: secreted NLuc enzyme, coelenterazine luminescence, Km conditions; series mostly up to 57.5 µM; activity change, negative = inhibition: at the top concentration.
Text: Assay Provider: Jim Inglese Ph.D. National Center for Advancing Translational Science, National Institutes of Health, Rockville, MD CMT is a heterogeneous group of neurological disorders that affect approximately 1 in 2,500 people. In particular, the most common form of CMT, CMT1A is genetically linked to the duplication of the PMP22 gene which leads to Schwann cell overexpression, thus manifesting itself as a typical case of dose-sensitive diseases. To identify small molecule compounds that can mediate the expression of PMP22 we developed a phenotypic assay screening strategy by utilizing genome editing techniques to construct Schwann cell lines containing novel reporter technology to monitor the transcriptional or translational regulation of PMP22. For high sensitivity we use a bioluminescent reporter system embedded in the 3' UTR of the PMP22 gene (S16(c9) Pmp22-F2sN) to identify compounds that inhibit gene expression. […] We can further discriminate the effect of all transcriptionally active molecules on PMP22 translation or stability with an assay that incorporates a short NLuc peptide (HiBiT) at the C-terminus of expressed PMP22 (S16(f8) PMP22-HiBiT) allowing alpha complementation and luminescence detection of membrane-associated PMP22 protein. These assays were screened against the NCATS Sytravon Library Collection. Miniaturization of these assays to 1536-well plate format for quantitative high throughput screening (qHTS) yielded rich data sets immediately from the qHTS assay (S16(c9) Pmp22-F2sN), when compared with data from a cell viability assay (Cell TiterGlo) to identify compounds that decreased the output signals through cellular toxicity to streamline the selection process of actives for subsequent characterization using the HiBiT assay (S16(f8) PMP22-HiBiT).
Biochemical Coelenterazine-based solution NLuc assay (Km assay) PROTOCOL TABLE (format as described by Inglese J, Shamu CE and Guy RK. 2007) SEQUENCE No. (e.g., 1, 2, 3, etc.); PARAMETER (e.g., Cells, Incubation, Reagent, etc.); VALUE and DESCRIPTION. 1. Reagent. Add 2 uL substrate per well into Greiner 1536-well white/solid bottom high base, medium binding plates. 2. Compounds. Library compounds and controls added at 23nL per well, transferred by Pin Tool. 3. Incubation. Incubate plates 5 min at ambient temperature. 4. Reagent. Add 2uL NLuc enzyme solution per well of Greiner 1536-well plates. 5. Incubation. Incubate plates at room temperature for 10 min., protect from light. 6. Detector. FLuc luminescence measured using CCD-based camera (Viewlux). NOTES (numbers refer to Sequence numbers above; values are from representative experiments) 1. Freshly prepared 15 uM Coelenterazine, 0.3M Sodium Ascorbate, 0.005M NaCl and 0.1% TritonX in PBS pH7.4, filtered through […]. 4. Enzyme was obtained by filtering media of S16 cells expressing secreted NLuc (Inglese et al. 2014) grown to 80-90% confluency in DMEM High Glucose, No Phenol Red media + 10% heat inactivated FBS + 1% Pen/Strep supplemented media6. Luminescence Read (Fluc): Clear filter; Exposure = 10 sec, Gain = High, Speed = Slow, Binning = 2X 6. Luminescence Read (Nluc): Clear filter; Exposure = 1 sec, Gain = High, Speed = Slow, Binning = 2X REFERENCES: 1. Inglese J, Shamu CE and Guy RK, Reporting data from high throughput screening of small molecule libraries, Nature Chemical Biology, 2007, 3(8): 438-441. doi.org/10.1038/nchembio0807-438 2. Yasgar A, Shinn P, Jadhav A, Auld DS, Michael S, Zheng W, Austin CP, Inglese J and Simeonov A, Compound Management for Quantitative High-Throughput Screening. J. Assoc. Lab. Auto., 2008, 13: 79-89. doi: 10.1016/j.jala.2007.12.004 3. Inglese, J., Dranchak, P., Moran, J. J., Jang, S. W., Srinivasan, R., Santiago, Y., Zhang, L., Guha, R., Martinez, N., MacArthur, R., Cost, G. J., and Svaren, J. (2014) Genome editing-enabled HTS assays expand drug target pathways for Charcot-Marie-tooth disease, ACS Chem Biol 9, 2594-2602.
On the % scale 0 is the no-effect control and ±100 the full control effect; potency means the concentration at half of the fitted maximal effect.

SMILES	Potency	activity change, negative = inhibition
CCOC(=O)c1ccc(N2C(=O)c3n[nH]c(C)c3C2c2ccc(O)c(OC)c2)cc1 (stereo unspecified)	19.3 µM (active)	
CCOc1ccc(NC(=O)c2c(NC(=O)Cc3ccccc3)sc3c2CCC(C)C3)cc1 (stereo unspecified)	17.2 µM (active)	
CCCn1c2ccccc2c2cnn(CC(=O)NCC3CCN(Cc4ccc(C)cc4)CC3)c(=O)c21		6.62%
CCCCOc1ccc(CN2C(=O)C(=O)c3cc(Br)cc(C)c32)cc1OC		0.323%
CC(C)(C)c1ccc(C(=O)NCC(c2ccco2)S(=O)(=O)c2ccc(F)cc2)cc1 (stereo unspecified)		7.58%
Cc1ccc(OCCSc2nc3ccc(NC(=O)COc4ccc(C)cc4)cc3s2)cc1		-1.1%
Cc1cc(F)ccc1NS(=O)(=O)c1ccc(-n2cccn2)cc1	13.7 µM (active)	
O=C(NCCCN1CCN(c2cccc(Cl)c2)CC1)c1nnc(Cc2ccc(F)cc2Cl)o1		-8.09%
CCc1ccc(C2CC(=O)c3c([nH]c(C(=O)OCc4ccc(C)cc4)c3C)C2)cc1 (stereo unspecified)		1.45%
CCOC(=O)c1c(C)[nH]c(CCC(=O)NCCCN2CCN(c3cccc(Cl)c3)CC2)c1C		-1.54%
CCC1=Nc2cc(C(=O)NCCCOC(C)C)ccc2Sc2ccc(C)cc21		-0.336%
CC(=O)N1CCCc2cc(S(=O)(=O)N3CCCC(C(=O)N4CCN(c5cccc(Cl)c5)CC4)C3)ccc21 (stereo unspecified)		7.45%
CCOCCCNC(=O)c1c(NC(=O)c2nc(SC)ncc2Cl)sc2c1CCCC2		2.95%
COc1cccc(NC(=O)CSC2=Nc3ccccc3C3=NC(CC(=O)NC4CCCCC4)C(=O)N23)c1 (stereo unspecified)		1.03%
Cc1nnc(SCC(=O)NCc2ccccc2Cl)c2nn(-c3ccccc3)c(C)c12		-7.95%
COc1ccc(-c2onc(C)c2C)cc1S(=O)(=O)NCC1CCN(Cc2cccc(F)c2)CC1		7.67%

SMILES	Potency	activity change, negative = inhibition
CCCS(=O)(=O)c1ncc(Cl)c(C(=O)Nc2scc(-c3ccccc3)c2C(=O)OCC)n1		-0.943%
CCOC(=O)c1ccc(NC(=O)CSc2nc3c([nH]c4ccccc43)c(=O)n2C)cc1		-8.06%
CCOC(=O)C1CCN(C(=O)CSc2c3c(nc4ccc(Cl)cc24)CCCC3)CC1		-3.72%
Cc1cccc(Nc2cc(C)nc(-n3nc(C)cc3C)n2)c1	9.68 µM (active)	
Cc1ccc(C)n1-c1nnc(N2CCC(C(=O)NCc3ccccc3Cl)CC2)s1		2.9%
Cc1cc(OCC(=O)NCC2(N(C)C)CCCCC2)cc(C)c1Cl		2.33%
Cc1ccccc1CNC(=O)CSc1nnc(C)c2c(C)n(-c3ccccc3)nc12		-1.41%
COc1ccccc1Nc1c2c(nc3ccc(NC(=O)/C=C/c4cc(OC)c(OC)c(OC)c4)cc13)CCCC2	1.93 µM (active)	
CCCn1c(=N)c(C(=O)NCc2ccccc2)cc2c(=O)n3cccc(C)c3nc21		-13.3%
CCC1CCCCN1CCCNC(=O)c1cc2c(Cl)nc3ccccc3c2s1 (stereo unspecified)		2.64%
CCOC(=O)c1c(C)[nH]c(CCC(=O)NCCCN2CCN(c3cc(C)ccc3C)CC2)c1C		-2.31%
COc1ccc(CCNC(=O)c2cc(=O)c3c(C)cc(C)cc3o2)cc1OC	0.273 µM (active)	
O=C(c1ccc2c(c1)N(Cc1ccc(F)cc1)C(=O)c1ccccc1S2(=O)=O)N1CCN(c2ccccn2)CC1	1.93 µM (active)	
O=C(c1ccc(C(F)(F)F)cc1)N1CCC(c2nc(-c3ccc(S(=O)(=O)N4CCCC4)cc3)no2)CC1		3.36%
Cc1ccc(CCNC(=O)C2CCN(c3nnc(-n4cccc4CNc4ccc(C)cc4)s3)CC2)cc1		4.33%
